Measured values from PubChem BioAssay (NCATS).
Results filed as inconclusive are left out. Activity calls are given as the source filed them. Calls follow the shape of the dose curve; as a rule, active = well fitted curve in the direction sought with a large enough effect; inconclusive = small, poorly fitted or top-dose-only effect, or another doubt; inactive = no such curve, though single readings can be large; an effect the other way counts as inactive or inconclusive.

Key:
[1] = target: Rap guanine nucleotide exchange factor 3 (Homo sapiens) (UniProt O95398); assay: Confirmatory qHTS for antagonist of cAMP-regulated guanine nucleotide exchange factor 3 (EPAC1) (AID 1645880); also: nearly all actives have a fitted effect of over 55% in size; also: potency is read from the fitted curve at half-maximal effect
Sequence of Rap guanine nucleotide exchange factor 3 (Homo sapiens) (O95398 whole entry, looked up): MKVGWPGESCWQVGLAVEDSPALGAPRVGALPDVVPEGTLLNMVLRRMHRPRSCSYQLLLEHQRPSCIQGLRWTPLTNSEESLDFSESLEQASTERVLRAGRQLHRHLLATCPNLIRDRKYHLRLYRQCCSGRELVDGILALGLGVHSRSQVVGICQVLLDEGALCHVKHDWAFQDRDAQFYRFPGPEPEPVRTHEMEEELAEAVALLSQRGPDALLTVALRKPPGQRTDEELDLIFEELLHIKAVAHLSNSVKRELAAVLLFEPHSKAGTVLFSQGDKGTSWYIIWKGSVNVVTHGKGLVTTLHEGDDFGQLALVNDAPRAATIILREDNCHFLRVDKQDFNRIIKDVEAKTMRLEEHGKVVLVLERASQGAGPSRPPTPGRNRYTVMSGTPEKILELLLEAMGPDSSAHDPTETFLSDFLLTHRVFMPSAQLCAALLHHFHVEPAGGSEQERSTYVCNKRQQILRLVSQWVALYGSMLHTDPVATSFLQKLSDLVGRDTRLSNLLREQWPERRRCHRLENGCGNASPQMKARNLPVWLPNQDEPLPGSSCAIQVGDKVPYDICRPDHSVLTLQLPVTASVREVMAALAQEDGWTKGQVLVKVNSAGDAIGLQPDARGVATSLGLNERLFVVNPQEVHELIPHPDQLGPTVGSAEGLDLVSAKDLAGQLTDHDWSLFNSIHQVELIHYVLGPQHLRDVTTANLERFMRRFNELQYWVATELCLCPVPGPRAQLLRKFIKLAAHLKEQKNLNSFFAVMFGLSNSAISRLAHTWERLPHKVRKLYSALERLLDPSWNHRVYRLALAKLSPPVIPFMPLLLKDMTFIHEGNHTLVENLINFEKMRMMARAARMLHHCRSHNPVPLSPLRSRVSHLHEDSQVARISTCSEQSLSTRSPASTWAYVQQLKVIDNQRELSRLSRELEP
Outline: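 Released BODIPY-GDP fluoresces less than Rap1-bound BODIPY-GDP; the signal is followed at 480/540 nm at 5-min intervals over 30 min, after 5 min at room temperature. Reactions contain 100 nM EPAC1, 250 nM RAP1B-BODIPY-GDP and 50 uM GDP; results are normalized to ATA and DMSO.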

[2] = target: Rap guanine nucleotide exchange factor 3 (Homo sapiens) (UniProt O95398); assay: Confirmatory qHTS for agonist of cAMP-regulated guanine nucleotide exchange factor 3 (EPAC1) (AID 1645881);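 also: EPAC1 catalysed release of BODIPY-GDP from Rap1B seen as fluorescence loss; 100% = effect of cAMP agonist control; nearly all actives have a fitted effect of over 75% in size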
[3] = target: Rap guanine nucleotide exchange factor 4 (Homo sapiens) (UniProt Q8WZA2); assay: Confirmatory qHTS for agonist of cAMP-regulated guanine nucleotide exchange factor 4 (EPAC2) (AID 1645884);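 also: nucleotide exchange releases bodipy-GDP from Rap1 and this lowers its fluorescence; % is scaled to controls: 0 for no effect and ±100 for the full control effect; nearly all actives have a fitted effect of over 65% in size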
Sequence of Rap guanine nucleotide exchange factor 4 (Homo sapiens) (Q8WZA2 whole entry, looked up): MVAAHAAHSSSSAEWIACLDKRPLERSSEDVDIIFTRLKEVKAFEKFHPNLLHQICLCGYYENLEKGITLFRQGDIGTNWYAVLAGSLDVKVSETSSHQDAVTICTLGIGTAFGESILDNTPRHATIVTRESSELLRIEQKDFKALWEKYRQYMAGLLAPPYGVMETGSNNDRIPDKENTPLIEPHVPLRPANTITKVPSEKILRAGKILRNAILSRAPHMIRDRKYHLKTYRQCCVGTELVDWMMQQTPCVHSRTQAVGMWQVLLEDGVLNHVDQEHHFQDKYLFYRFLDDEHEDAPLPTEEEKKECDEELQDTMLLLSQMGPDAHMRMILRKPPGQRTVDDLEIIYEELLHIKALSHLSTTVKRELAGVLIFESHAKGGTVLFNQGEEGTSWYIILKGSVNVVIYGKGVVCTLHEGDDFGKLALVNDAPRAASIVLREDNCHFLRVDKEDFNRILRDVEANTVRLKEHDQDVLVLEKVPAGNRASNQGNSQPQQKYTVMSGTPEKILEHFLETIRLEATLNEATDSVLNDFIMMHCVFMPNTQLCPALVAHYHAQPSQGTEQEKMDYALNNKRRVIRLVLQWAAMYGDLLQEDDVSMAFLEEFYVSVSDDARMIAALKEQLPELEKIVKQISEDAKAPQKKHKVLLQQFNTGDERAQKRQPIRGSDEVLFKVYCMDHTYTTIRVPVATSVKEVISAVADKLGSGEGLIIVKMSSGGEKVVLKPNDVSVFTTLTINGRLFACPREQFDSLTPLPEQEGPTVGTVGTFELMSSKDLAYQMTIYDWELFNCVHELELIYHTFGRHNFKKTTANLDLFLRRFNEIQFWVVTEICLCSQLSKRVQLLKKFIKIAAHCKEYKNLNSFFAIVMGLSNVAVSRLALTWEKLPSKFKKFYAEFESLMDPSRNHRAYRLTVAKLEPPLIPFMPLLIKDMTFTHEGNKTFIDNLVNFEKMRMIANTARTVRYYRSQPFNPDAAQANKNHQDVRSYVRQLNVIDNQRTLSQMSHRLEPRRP

[4] = target: Rap guanine nucleotide exchange factor 4 (Homo sapiens) (UniProt Q8WZA2); assay: Confirmatory qHTS for antagonist of cAMP-regulated guanine nucleotide exchange factor 4 (EPAC2) (AID 1645885); also: nearly all actives have a fitted effect of over 25% in size; also: potency is read from the fitted curve at half-maximal effect; as to activity change, negative = inhibition: % is scaled to controls: 0 for no effect and ±100 for the full control effect
[5] = target: Rap guanine nucleotide exchange factor 3 (Homo sapiens) (UniProt O95398); assay: Counterscreen qHTS for antagonist of cAMP-regulated guanine nucleotide exchange factor 3 (EPAC1) (AID 1645888); also: % of control where 0% means no effect
Outline: (§1)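 Rap1B–BODIPY-GDP (250 nM) with 50 uM GDP; compounds pin-transferred to 9.74 nM–152 uM final (activator) or from 7.32 nM upwards (inhibitor). Fluorescence Ex/Em 480/540 nm read at 5 and 30 min, then after adding cAMP or buffer, at room temperature.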

[6] = target: Rap guanine nucleotide exchange factor 3 (Homo sapiens) (UniProt O95398); assay: Counterscreen qHTS for agonist of cAMP-regulated guanine nucleotide exchange factor 3 (EPAC1) (AID 1645889); also: nearly all actives have a fitted effect of over 40% in size; also: potency is read from the fitted curve at half-maximal effect; as to activation: % of control where 0% means no effect
Outline: as §1

CC(C)CCOc1ccc(C2(C)NC(=O)N(CN3CCOCC3)C2=O)cc1 (centres undefined)
inactive: Potency [1] | Potency [2] | Potency [3] | Potency [4] | Potency [5] | Potency [6]

O=C(O)c1ccc(Nc2ncnc3ccccc23)cc1
inactive: Potency [1] | Potency [2] | Potency [3] | Potency [4] | Potency [5] | Potency [6]

N=C1/C(=C\c2ccc(OC(=O)c3ccccc3Cl)cc2)C(=O)N=C2SC(N3CCOCC3)=NN12
active: Potency [1] 19 µM
inactive: Potency [2] | Potency [3] | Potency [4] | Potency [5] | Potency [6]

C=CCOc1ccc(/C=C2\SC(=S)N(NS(=O)(=O)c3ccccc3)C2=O)cc1
inactive: Potency [2] | Potency [3] | Potency [5] | Potency [6]
active: Potency [1] 47.8 µM | Potency [4] 42.6 µM

CSCCC(NS(=O)(=O)c1ccc2c(c1)oc(=O)n2C)C(=O)NC1CCCc2ccccc21 (centres undefined)
inactive: Potency [1] | Potency [2] | Potency [3] | Potency [4] | Potency [5] | Potency [6]

c1ccc(-n2nnnc2-n2ccnc2)cc1
inactive: Potency [1] | Potency [2] | Potency [3] | Potency [4] | Potency [5] | Potency [6]

C/C(=N\NC(=O)C1CC1)c1cccs1
inactive: Potency [1] | Potency [2] | Potency [3] | Potency [4] | Potency [5] | Potency [6]

O=C1O/C(=C/c2ccccc2)N=C1c1ccccc1
inactive: Potency [1] | Potency [2] | Potency [3] | Potency [4] | Potency [5] | Potency [6]

Cn1c(N)c(C(=O)COC(=O)COc2ccccc2C#N)c(=O)n(C)c1=O
inactive: Potency [1] | Potency [2] | activation [3] 1.14% [at 17.1 µM, percent relative to cAMP agonist control] | Potency [4] | activity change, negative = inhibition [5] 3.67% [at 30.8 µM] | activation [6] 3.75% [at 30.8 µM]

O=C(Nc1cccc(Cl)c1)OC1CCCCc2cccnc21 (centres undefined)
inactive: Potency [1] | Potency [2] | activation [3] 5.07% [at 17.1 µM, percent relative to cAMP agonist control] | Potency [4] | activity change, negative = inhibition [5] -21.2% [at 30.8 µM] | activation [6] 25.6% [at 30.8 µM]

COc1ccc(N(C)S(=O)(=O)c2cccc3nsnc23)cc1
inactive: Potency [1] | Potency [2] | Potency [3] | Potency [4] | Potency [5] | Potency [6]

Cc1[nH]c(C)c2c(=O)n(Cc3ccc(Cl)cc3)ncc12
active: Potency [4] 15.1 µM
inactive: Potency [1] | Potency [2] | Potency [3] | Potency [5] | Potency [6]

COc1ccccc1OCCCSc1nc(-c2ccc(C(C)(C)C)cc2)nc2cc(=O)[nH]n12
active: Potency [1] 67.5 µM
inactive: Potency [2] | Potency [3] | Potency [4] | Potency [5] | Potency [6]

O=C(Cc1ccccc1)O/N=C1\CCCc2ccccc21
inactive: Potency [1] | Potency [2] | Potency [3] | Potency [4] | Potency [5] | Potency [6]

CCCCN1C(=O)C(C(=O)OCc2ccccc2)CC2=C1CCCC2=O (centres undefined)
inactive: Potency [1] | Potency [2] | Potency [3] | Potency [4] | Potency [5] | Potency [6]

O=C(O)c1cccc(NC(=O)c2cn(-c3ccccc3)nc2-c2cc3ccccc3o2)c1
active: Potency [1] 50.1 µM
inactive: Potency [2] | activation [3] 0.161% [at 17.1 µM, percent relative to cAMP agonist control] | Potency [4] | activity change, negative = inhibition [5] -4.75% [at 30.8 µM] | activation [6] 16.8% [at 30.8 µM]

COc1cccc(-c2ccc(C#N)c(OC(=O)c3ccc(Cl)cc3)n2)c1
inactive: Potency [1] | Potency [2] | activation [3] 0.578% [at 17.1 µM, percent relative to cAMP agonist control] | Potency [4] | activity change, negative = inhibition [5] -4.63% [at 30.8 µM] | activation [6] 3.51% [at 30.8 µM]

O=c1[nH]c2cc3c(cc2cc1CN(Cc1ccccc1)Cc1nnnn1Cc1ccco1)OCCO3
inactive: Potency [2] | Potency [3] | Potency [4] | Potency [5] | Potency [6]
active: Potency [1] 42.6 µM

CC(Sc1nncn1C)C(=O)Nc1nnc(C(C)C)s1 (centres undefined)
inactive: Potency [1] | Potency [2] | Potency [3] | Potency [4] | Potency [5] | Potency [6]

O=C(OC1CCOC1=O)c1ccc(-c2nc3ccccc3s2)s1 (centres undefined)
inactive: Potency [1] | Potency [2] | Potency [3] | outcome [4] inactive [at 12.7 µM] | Potency [5] | Potency [6]

C=CCN(CC=C)Cc1cc(=O)oc2ccc3ccccc3c12
inactive: Potency [1] | Potency [2] | activation [3] -1.79% [at 17.1 µM, percent relative to cAMP agonist control] | Potency [4] | activity change, negative = inhibition [5] -12.3% [at 30.8 µM] | activation [6] 4.33% [at 30.8 µM]

COc1cc(O)cc(O)c1C(=O)/C=C/c1ccccc1
active: Potency [1] 67.5 µM
inactive: Potency [2] | Potency [3] | Potency [4] | Potency [5] | Potency [6]

O=S(=O)(NCc1cn2ccsc2n1)c1cccs1
inactive: Potency [1] | Potency [2] | activation [3] 0% [at 17.1 µM, percent relative to cAMP agonist control] | Potency [4] | activity change, negative = inhibition [5] -13.2% [at 30.8 µM] | activation [6] 3.73% [at 30.8 µM]

O=C(O)CCc1ccc(-c2ccccc2)n1-c1cccc(Br)c1
inactive: Potency [1] | Potency [2] | Potency [3] | outcome [4] inactive; activator; fitted 0.0054 uM [at 12.7 µM] | Potency [5] | Potency [6]

COc1ccc(C(CC(=O)N2CCOCC2)c2c(OC)cc(OC)c3c(-c4ccccc4)cc(=O)oc23)cc1 (centres undefined)
inactive: Potency [2] | Potency [3] | Potency [4] | Potency [5] | Potency [6]
active: Potency [1] 37.9 µM

Cc1c(OC(C)C(=O)NC(Cc2c[nH]c3ccc(O)cc23)C(=O)O)ccc2c1oc(=O)c1ccccc12 (centres undefined)
inactive: Potency [2] | Potency [3] | Potency [4] | Potency [5] | Potency [6]
active: Potency [1] 13.5 µM

Cc1cc(=O)n(C2CCS(=O)(=O)C2)[nH]1 (centres undefined)
inactive: Potency [1] | Potency [2] | Potency [3] | Potency [4] | Potency [5]
active: Potency [6] 4.47 µM

CCOC(=O)C1CCCN(C(=O)C(C)(C)Oc2ccc(Cl)cc2)C1 (centres undefined)
inactive: Potency [1] | Potency [2] | Potency [3] | Potency [4] | Potency [5] | Potency [6]

Cn1cc([C@]2(O)C(=O)Nc3ccc(F)cc32)c2ccccc21
inactive: Potency [1] | Potency [2] | activation [3] -4.66% [at 17.1 µM, percent relative to cAMP agonist control] | Potency [4] | activity change, negative = inhibition [5] -17.1% [at 30.8 µM] | activation [6] 12.7% [at 30.8 µM]

Cc1ccccc1N(CC(=O)NC1CCCC1)C(=O)c1csnn1
inactive: Potency [1] | Potency [2] | activation [3] -0.443% [at 17.1 µM, percent relative to cAMP agonist control] | Potency [4] | activity change, negative = inhibition [5] -9.99% [at 30.8 µM] | activation [6] -0.253% [at 30.8 µM]

CCOc1ccc(C(C(=O)NC2CCCC2)N(C(=O)c2snc(C(N)=O)c2N)C2CCCC2)cc1 (centres undefined)
inactive: Potency [1] | Potency [2] | Potency [3] | Potency [4] | Potency [5] | Potency [6]

CC(C)(C)c1ccc(C(CC(=O)O)NC(=O)CSc2ccccc2)cc1 (centres undefined)
inactive: Potency [1] | Potency [2] | Potency [3] | Potency [4] | Potency [5] | Potency [6]

CCc1ccc(S(=O)(=O)Nc2cc3c(cc2C)n(C)c(=O)n3C)cc1
inactive: Potency [1] | Potency [2] | activation [3] 6.63% [at 17.1 µM, percent relative to cAMP agonist control] | Potency [4] | activity change, negative = inhibition [5] -10.1% [at 30.8 µM] | activation [6] 18.2% [at 30.8 µM]

O=C(Nc1cc(-c2ccccc2)sc1C(=O)O)c1cccc(F)c1
active: Potency [1] 47.8 µM
inactive: Potency [2] | Potency [3] | Potency [4] | Potency [5] | Potency [6]

Cc1ccc(S(=O)(=O)N2C(c3ccc(Cl)c(Cl)c3)CC=C(C(=O)O)C2c2ccc(Cl)cc2)cc1 (centres undefined)
inactive: Potency [2] | Potency [3] | Potency [4] | Potency [5] | Potency [6]
active: Potency [1] 84.9 µM

CC(=O)NC(c1ccc(C)cc1)c1cc(Cl)c2cccnc2c1O (centres undefined)
inactive: Potency [1] | Potency [2] | Potency [3] | Potency [4] | Potency [5] | Potency [6]

C=CCCCN(Cc1ccccc1)S(=O)(=O)c1ccccc1Br
inactive: Potency [1] | Potency [2] | activation [3] 1.87% [at 17.1 µM, percent relative to cAMP agonist control] | Potency [4] | activity change, negative = inhibition [5] -1.46% [at 30.8 µM] | activation [6] 12.4% [at 30.8 µM]

CC1(C(=O)NS(=O)(=O)c2cccc(F)c2)CCN1C(=O)C1(c2ccc(Cl)cc2)CCC1 (centres undefined)
inactive: Potency [2] | Potency [3] | Potency [4] | Potency [5] | Potency [6]
active: Potency [1] 19 µM

O=C(O)CN1C(=O)/C(=C\c2ccccc2OCc2ccc(Cl)cc2Cl)SC1=S
inactive: Potency [2] | activation [3] -0.613% [at 17.1 µM, percent relative to cAMP agonist control] | Potency [4] | activity change, negative = inhibition [5] -18.8% [at 30.8 µM] | activation [6] 3.68% [at 30.8 µM]
active: Potency [1] 44.7 µM

O=C(COC(=O)c1ccc2c(c1)OCO2)NC1CCS(=O)(=O)C1 (centres undefined)
inactive: Potency [1] | Potency [2] | Potency [3] | Potency [4] | Potency [5] | Potency [6]

O=C(O)C(c1ccccc1)N1C(=O)/C(=C\c2ccc(O)c(O)c2)SC1=S (centres undefined)
active: Potency [1] 6.75 µM | Potency [4] 21.3 µM
inactive: Potency [2] | Potency [3] | Potency [5] | Potency [6]

COc1ccc(C(C)=NNc2ccc([N+](=O)[O-])cc2S(=O)(=O)Nc2ccccc2C(=O)O)c(OC)c1
inactive: Potency [2] | Potency [3] | Potency [5] | Potency [6]
active: Potency [1] 37.9 µM | Potency [4] 75.7 µM

Cc1csc(SCC(=O)NC23CC4CC(CC(C4)C2)C3)n1
inactive: Potency [1] | Potency [2] | activation [3] 1.39% [at 17.1 µM, percent relative to cAMP agonist control] | Potency [4] | activity change, negative = inhibition [5] -23.6% [at 30.8 µM] | activation [6] 22.6% [at 30.8 µM]

CCC(C)NC(=O)Cn1c(=O)n(CCCCCC(=O)Nc2ccccc2)c(=O)c2sccc21 (centres undefined)
inactive: Potency [1] | Potency [2] | Potency [3] | Potency [4] | Potency [5] | Potency [6]
